Measured values taken from PubChem BioAssay AID504329 (Southern Research Specialized Biocontainment Screening …, 2011).
Screen size: about 340,000 compounds; about 1,000 (0.29%) were called active. The list is a sample of the results. Measured potencies and affinities stand elsewhere. Unmarked numbers belong to inactive results. No stated cut-off is given here; in the data, inconclusive means inhibition above about 27% without an active follow-up result; inactive means below that.

experiment: NS1A inhibition, H1N1 influenza, cell based functional assay (AID 504329); conditions: percent inhibition, at 12.5 µM, stronger effect = higher value

| SMILES | inhibition |
| --- | --- |
| COc1ccc(S(=O)(=O)Nc2ccc3c(c2)C(=O)N([C@H](C)CO)C[C@H](C)[C@@H](CN(C)C(=O)Nc2ccccc2)O3)cc1 | 6.6% |
| COc1ccc(Nc2nc3c([nH]2)c(=O)[nH]c(=O)n3C)cc1 | -6.85% |
| O=C(CN1C(=O)NC2(CCOc3ccccc32)C1=O)NCCc1ccc(F)cc1 (configuration not stated) | -8.82% |
| N#CCCN1CCN(C2=NC(=O)/C(=C\c3cccs3)S2)CC1 | 8.67% |
| CCOC(=O)c1ccccc1NC(=O)/C=C/c1cc(OC)c(OC)c(OC)c1 | -4.73% |
| COc1cccc([C@@H]2CC=C(C(=O)O)[C@H](c3ccc(Br)cc3)N2S(=O)(=O)c2ccc(C)cc2)c1 | -4.53% |
| CN(N=Nc1ccc([N+](=O)[O-])cc1)c1ccccc1 | 8.69% |
| CCCCN(C)c1ccc([N+](=O)[O-])cc1 | 11.8% |
| Cc1ccc(CSC2=NCCN2C(=O)c2ccc([N+](=O)[O-])cc2)cc1 | 5.18% |
| COc1ccc([C@@H]2CC=C(C(=O)O)[C@H](c3ccccc3)N2S(=O)(=O)c2ccccc2C)cc1 | -3.46% |
| COc1ccc(/C=N/S(=O)(=O)c2cccs2)cc1 | 4.61% |
| COc1ccc(-c2nsc3c(SCc4ccccc4)ncnc23)cc1 | -10.6% |
| COc1cc(-c2cc(=O)c3ccccc3o2)ccc1O | -19% |
| Cc1cc2oc(=O)cc(-c3cc4ccccc4o3)c2cc1O | -6.82% |
| COc1ccc2c(=O)cc(-c3ccccc3F)oc2c1 | -4.71% |
| COc1ccc(OC)c(-c2oc3ccccc3c(=O)c2O)c1 | -8.28% |
| O=c1cc2oc3cc(O)c(O)cc3c(-c3ccccc3[N+](=O)[O-])c-2cc1O | 20.1% |
| O=c1cc2oc3cc(O)c(O)cc3c(-c3ccccc3O)c-2cc1O | 4.83% |
| Cc1ccccc1-c1cc(=O)c2c(O)cccc2o1 | -13.3% |
| COc1c(O)cc2oc(-c3ccc(O)c(O)c3)cc(=O)c2c1O | 2.55% |
| CCCC(OC(=O)CC1Sc2ccccc2NC1=O)C(=O)NCc1ccco1 (configuration not stated) | 4.36% |
| N#Cc1cc(-c2ccccc2)oc1NC(=O)c1ccccc1 | 0.56% |
| COc1ccc(N2CCN(C(=O)c3ccc(S(=O)(=O)NCc4ccco4)cc3)CC2)cc1 | 6.25% |
| Cc1ccc(N=Nc2[nH]c3ccccc3c2O)cc1 | -4.85% |
| COc1cccc(N=Nc2ccc3cccnc3c2O)c1 | 6.02% |
| COc1ccc(N=Nc2ccc3ccccc3c2)c(O)c1 | 25.1% |
| Cc1ccc(C(=O)NNC(=O)c2ccc3ccccc3c2O)cc1 | -5% |
